From PubChem BioAssay (EPA / NIEHS)
The source made the active and inactive calls. How the source made its calls: active means hit-call score of the fitted dose curve at least 0.9, where 1 is the maximum; inactive means score below 0.9.

Columns and labels:
[1] = ATG_CRE_CIS: Attagene CIS-FACTORIAL HepG2 Assay for human cAMP Responsive Element (CRE) binding protein 3 (AID 2282926); settings: HepG2 CRE cis-reporter, Attagene multiplexed mRNA; actives raise or lower the signal
Procedure, shortened: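 Multiplexed transcription-unit reporters transfected into HepG2; 24 h dosing; RT-PCR/capillary electrophoresis fluorescence read-out; bidirectional fit vs DMSO.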

[2] = target: CCAAT/enhancer-binding protein beta (Homo sapiens) (UniProt P17676); assay: ATG_C_EBP_CIS: Attagene CIS-FACTORIAL HepG2 Assay for human CCAAT/Enhancer Binding Protein (C/EBP) beta (AID 2282927); settings: HepG2 Attagene cis-factorial transcription factor reporter; actives raise or lower the signal
CCAAT/enhancer-binding protein beta (Homo sapiens), sequence (P17676 whole entry, looked up): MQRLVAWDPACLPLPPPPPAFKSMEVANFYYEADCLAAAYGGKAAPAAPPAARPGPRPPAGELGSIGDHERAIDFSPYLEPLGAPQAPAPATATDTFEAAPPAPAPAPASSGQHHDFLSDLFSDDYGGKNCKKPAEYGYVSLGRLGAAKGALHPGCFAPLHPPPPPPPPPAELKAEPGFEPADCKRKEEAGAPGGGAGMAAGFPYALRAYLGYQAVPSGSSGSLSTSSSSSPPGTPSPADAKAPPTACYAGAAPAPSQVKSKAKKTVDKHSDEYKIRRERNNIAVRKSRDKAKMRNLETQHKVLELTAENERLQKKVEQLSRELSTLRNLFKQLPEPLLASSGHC
Procedure, shortened: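 Following a 24 h incubation with test chemical, transfected HepG2 cells yielded RNA whose reporter transcripts were quantified by RT-PCR and fluorescent capillary electrophoresis, with DMSO serving as baseline for bidirectional fitting.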

[3] = ATG_DR4_LXR_CIS: Attagene CIS-FACTORIAL HepG2 Assay for human Liver X Receptor (LXR), DR4 submotif (AID 2282929); settings: HepG2 Attagene DR4 cis-reporter, mRNA transcription; actives raise or lower the signal
Procedure, shortened: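 Fluorescence intensity of labelled reporter cDNA fragments, separated by capillary electrophoresis, gives the signal. HepG2 cells bearing cis-regulated reporter constructs were treated 24 h; activity fitted bidirectionally relative to DMSO negative control.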

[4] = target: Aryl hydrocarbon receptor (Homo sapiens) (UniProt P35869); assay: ATG_Ahr_CIS: Attagene CIS-FACTORIAL HepG2 Assay for human Aryl Hydrocarbon Receptor (Ahr) (AID 2282930); settings: HepG2 AhR cis-factorial reporter transcription; actives raise or lower the signal
Aryl hydrocarbon receptor (Homo sapiens), sequence (P35869 whole entry, looked up): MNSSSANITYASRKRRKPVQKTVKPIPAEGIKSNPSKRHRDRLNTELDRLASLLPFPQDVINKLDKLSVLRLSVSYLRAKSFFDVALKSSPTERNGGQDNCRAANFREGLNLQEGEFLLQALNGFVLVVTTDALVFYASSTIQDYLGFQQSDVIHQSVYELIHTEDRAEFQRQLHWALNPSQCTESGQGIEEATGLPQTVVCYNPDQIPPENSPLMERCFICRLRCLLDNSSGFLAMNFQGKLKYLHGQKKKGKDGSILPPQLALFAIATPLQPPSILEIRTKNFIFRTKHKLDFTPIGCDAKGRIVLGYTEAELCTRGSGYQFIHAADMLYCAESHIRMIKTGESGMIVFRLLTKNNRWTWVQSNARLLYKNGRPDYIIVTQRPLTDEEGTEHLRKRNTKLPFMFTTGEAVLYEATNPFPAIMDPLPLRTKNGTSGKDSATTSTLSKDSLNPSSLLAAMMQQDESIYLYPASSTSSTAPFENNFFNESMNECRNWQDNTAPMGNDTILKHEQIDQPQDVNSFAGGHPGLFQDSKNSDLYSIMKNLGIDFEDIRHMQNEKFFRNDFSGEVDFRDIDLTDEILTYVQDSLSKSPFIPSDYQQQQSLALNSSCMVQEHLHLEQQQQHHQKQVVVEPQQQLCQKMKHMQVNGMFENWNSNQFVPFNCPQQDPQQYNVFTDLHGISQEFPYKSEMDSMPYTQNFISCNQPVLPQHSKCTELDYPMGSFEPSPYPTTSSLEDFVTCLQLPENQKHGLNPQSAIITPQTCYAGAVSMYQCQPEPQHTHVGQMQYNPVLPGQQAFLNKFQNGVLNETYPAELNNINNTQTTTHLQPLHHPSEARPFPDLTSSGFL
Procedure, shortened: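 Values derive from bidirectional fitting against DMSO negative control. Underlying signal: cis-element reporter mRNA in transiently transfected HepG2, harvested 24 h post-dose and measured by RT-PCR plus capillary electrophoresis.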

[5] = ATG_AP_2_CIS: Attagene CIS-FACTORIAL HepG2 Assay for human Activator Protein 2 (AP-2) (AID 2282932); settings: HepG2 AP-2 cis-reporter, Attagene transcription factor profiling; actives raise or lower the signal
Procedure, shortened: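 HepG2 cells were transiently transfected with multiple cis-promoter reporter transcription units and dosed for 24 h. Reporter mRNA was measured by RT-PCR with capillary electrophoresis fluorescence; bidirectional fits relative to DMSO baseline.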

[6] = ATG_BRE_CIS: Attagene CIS-FACTORIAL HepG2 Assay for human Bone Morphogenetic Protein (BMP) Response Element (BRE) (AID 2282933); settings: HepG2 BMP response element reporter, Attagene transcription factor profiling; actives raise or lower the signal
Procedure, shortened: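 Fluorescence-labelled reporter cDNA fragments, separated by capillary electrophoresis, gave the signal for this component of a 52-readout multiplex. HepG2 cells were transfected, exposed to chemicals for 24 h, and compared with DMSO using bidirectional fitting.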

[7] = target: Retinoic acid receptor alpha (Homo sapiens) (UniProt P10276); assay: ATG_DR5_RAR_CIS: Attagene CIS-FACTORIAL HepG2 Assay for human Retinoic Acid Receptor Alpha (RARE), DR5 submotif (AID 2282934); settings: HepG2 Attagene cis-factorial RARE DR5 reporter, mRNA; actives raise or lower the signal;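 on AC50: reporter responds to endogenous RAR alpha beta and gamma in HepG2 not RARA alone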
Retinoic acid receptor alpha (Homo sapiens), sequence (P10276 whole entry, looked up): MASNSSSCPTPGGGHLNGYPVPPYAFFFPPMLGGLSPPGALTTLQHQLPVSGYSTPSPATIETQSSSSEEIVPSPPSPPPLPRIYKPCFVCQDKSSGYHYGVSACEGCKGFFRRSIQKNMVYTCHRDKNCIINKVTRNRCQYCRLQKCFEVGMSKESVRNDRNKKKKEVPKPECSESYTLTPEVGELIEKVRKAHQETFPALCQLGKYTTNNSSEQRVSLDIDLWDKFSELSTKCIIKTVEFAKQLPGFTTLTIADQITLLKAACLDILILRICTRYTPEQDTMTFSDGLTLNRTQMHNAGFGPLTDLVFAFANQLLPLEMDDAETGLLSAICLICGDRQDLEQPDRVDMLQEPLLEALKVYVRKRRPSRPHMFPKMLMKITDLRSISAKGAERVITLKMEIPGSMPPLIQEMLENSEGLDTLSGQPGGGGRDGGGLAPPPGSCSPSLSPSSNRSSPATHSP
Procedure, shortened: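 Endpoint fitted in both directions relative to DMSO as negative control. It reflects DR5 cis-element reporter mRNA induction in transiently transfected HepG2 cells, measured 24 h after dosing through RT-PCR and fluorescent capillary electrophoresis.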

[8] = target: Transcription factor E2F1 (Homo sapiens) (UniProt Q01094); assay: ATG_E2F_CIS: Attagene CIS-FACTORIAL HepG2 Assay for human E2F Transcription Factor 1 (AID 2282935); settings: HepG2 Attagene cis-reporter, E2F reporter RNA transcripts; actives raise or lower the signal
Transcription factor E2F1 (Homo sapiens), sequence (Q01094 whole entry, looked up): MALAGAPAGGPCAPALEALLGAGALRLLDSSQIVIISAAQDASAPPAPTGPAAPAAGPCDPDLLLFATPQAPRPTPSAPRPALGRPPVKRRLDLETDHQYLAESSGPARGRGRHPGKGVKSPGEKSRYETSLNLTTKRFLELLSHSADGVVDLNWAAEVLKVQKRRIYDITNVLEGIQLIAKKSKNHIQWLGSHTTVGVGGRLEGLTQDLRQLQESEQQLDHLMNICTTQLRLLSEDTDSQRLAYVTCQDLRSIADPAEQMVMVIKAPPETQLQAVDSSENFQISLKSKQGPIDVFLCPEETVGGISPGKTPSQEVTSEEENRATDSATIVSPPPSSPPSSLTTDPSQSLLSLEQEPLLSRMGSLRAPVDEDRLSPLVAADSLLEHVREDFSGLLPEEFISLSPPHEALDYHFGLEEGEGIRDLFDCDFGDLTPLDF
Procedure, shortened: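 HepG2 cells transiently transfected with multiplexed cis-element reporter units, dosed for 24 h. Reporter mRNA measured by RT-PCR, 6-FAM primer-extension labeling, HpaI digestion and capillary electrophoresis; bidirectional fit versus DMSO baseline.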

[9] = ATG_M_61_CIS: Attagene CIS-FACTORIAL HepG2 Assay for M61 Transcription Factor (Internal Marker) (AID 2282937); settings: HepG2 Attagene CIS-FACTORIAL M61 internal marker reporter; actives raise or lower the signal
Procedure, shortened: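 Endogenous transcription factor activity in HepG2 is read through transiently transfected cis-element reporter units. After 24 h dosing, RNA undergoes reverse transcription, PCR and primer extension with 6-FAM before capillary electrophoresis; DMSO-referenced bidirectional fit.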

[10] = ATG_EGR_CIS: Attagene CIS-FACTORIAL HepG2 Assay for human Early Growth Response 1 (EGR1) (AID 2282938); settings: HepG2 Attagene CIS-FACTORIAL EGR reporter mRNA; actives raise or lower the signal
Procedure, shortened: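 Activity is taken as induction or loss of reporter mRNA versus DMSO, fitted bidirectionally. Transcripts from cis-regulated reporter units in transiently transfected HepG2 were measured after 24 h by RT-PCR with capillary electrophoresis.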

[11] = ATG_M_19_CIS: Attagene CIS-FACTORIAL HepG2 Assay for M19 Transcription Factor (Internal Marker) (AID 2282939); settings: HepG2 Attagene CIS-FACTORIAL M19 internal marker reporter; actives raise or lower the signal
Procedure, shortened: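 HepG2, MRTU transient transfection, 24 h dosing. Total RNA → RT-PCR → 6-FAM primer extension → HpaI digest → CE fluorescence. Bidirectional curve fit, DMSO negative control.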

[12] = ATG_Ets_CIS: Attagene CIS-FACTORIAL HepG2 Assay for human Erythroblast Transformation Specific (ETS) (AID 2282941); settings: HepG2 ETS cis-reporter transcription, actives raise or lower the signal
Procedure, shortened: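 HepG2 cells transfected with multiple cis-regulated reporter units measuring endogenous ETS-driven transcription, 24 h after dosing. Reporter mRNA quantified by RT-PCR with capillary electrophoresis; bidirectional fit relative to DMSO.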

[13] = target: Hepatocyte nuclear factor 3-beta (Homo sapiens) (UniProt Q9Y261); assay: ATG_FoxA2_CIS: Attagene CIS-FACTORIAL HepG2 Assay for human Forkhead box A2 (FOXA2) (AID 2282942); settings: HepG2 cis-reporter transcription factor activity, 24 h; actives raise or lower the signal
Hepatocyte nuclear factor 3-beta (Homo sapiens), sequence (Q9Y261 whole entry, looked up): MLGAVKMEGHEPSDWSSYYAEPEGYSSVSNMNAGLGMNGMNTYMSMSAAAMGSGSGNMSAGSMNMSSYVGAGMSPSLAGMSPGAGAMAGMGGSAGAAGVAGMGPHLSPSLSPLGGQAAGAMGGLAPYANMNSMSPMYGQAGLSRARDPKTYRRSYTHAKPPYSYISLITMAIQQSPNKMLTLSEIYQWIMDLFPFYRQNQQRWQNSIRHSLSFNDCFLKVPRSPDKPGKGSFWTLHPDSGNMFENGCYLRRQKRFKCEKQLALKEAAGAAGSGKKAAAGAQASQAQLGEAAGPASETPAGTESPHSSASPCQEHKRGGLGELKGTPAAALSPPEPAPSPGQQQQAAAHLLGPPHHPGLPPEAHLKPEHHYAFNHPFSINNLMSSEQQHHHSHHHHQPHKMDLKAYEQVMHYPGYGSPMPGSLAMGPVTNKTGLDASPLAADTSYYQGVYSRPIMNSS
Procedure, shortened: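 Reporter transcript induction is measured by fluorescence after capillary electrophoresis of RT-PCR products from HepG2 cells exposed 24 h. Cis-regulated reporter units report endogenous factor activity; curves fitted both directions against DMSO.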

[14] = ATG_GATA_CIS: Attagene CIS-FACTORIAL HepG2 Assay for human GATA Binding Protein (AID 2282944); settings: HepG2 GATA cis-element reporter, Attagene multiplex mRNA; actives raise or lower the signal
Procedure, shortened: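 Cells: HepG2, transiently transfected with cis-regulated reporter transcription units. Exposure: 24 h. Detection: RT-PCR plus capillary electrophoresis of FAM-labeled fragments. Analysis: bidirectional, DMSO as baseline.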

[15] = ATG_GLI_CIS: Attagene CIS-FACTORIAL HepG2 Assay for human Zinc Finger Protein GLI1 (AID 2282945); settings: HepG2, Attagene cis-factorial reporter mRNA, GLI element; actives raise or lower the signal
Procedure, shortened: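 HepG2 cells transiently transfected with cis-promoter multiplexed reporter units report endogenous transcription factor activity. After 24 h chemical exposure, reporter mRNA was quantified by RT-PCR, 6-FAM labelling, HpaI digestion and capillary electrophoresis, with bidirectional fitting against DMSO.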

[16] = ATG_AP_1_CIS: Attagene CIS-FACTORIAL HepG2 Assay for human Activator Protein 1 (AP-1) (AID 2282931); settings: HepG2 Attagene cis-factorial AP-1 reporter mRNA; actives raise or lower the signal
Procedure, shortened: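 Multiplexed HepG2 reporter assay, 24 h dosing. mRNA induction detected by RT-PCR plus capillary electrophoresis. Activity fitted in both directions against DMSO.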

[17] = ATG_E_Box_CIS: Attagene CIS-FACTORIAL HepG2 Assay for human Enhancer Box (E-box) (AID 2282936); settings: HepG2 E-box cis-reporter transcription, actives raise or lower the signal
Procedure, shortened: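 HepG2 cells transiently transfected with multiplexed cis-element reporter units sensing endogenous transcription factor activity; 24 h compound exposure. Reporter mRNA measured by RT-PCR, 6-FAM primer extension, HpaI digestion and capillary electrophoresis; bidirectional fit versus DMSO.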

[18] = ATG_FoxO_CIS: Attagene CIS-FACTORIAL HepG2 Assay for human Forkhead box O (FoxO) (AID 2282943); settings: HepG2 Attagene cis-reporter, FoxO element, mRNA; actives raise or lower the signal
Procedure, shortened: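 Values reflect reporter mRNA induction or loss in HepG2 cells 24 h post-dosing, fitted bidirectionally with DMSO as negative control and baseline. Detection used RT-PCR and fluorescence capillary electrophoresis.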

[19] = ATG_CMV_CIS: Attagene CIS-FACTORIAL HepG2 Assay for human CMV (Internal Marker) (AID 2282928); settings: HepG2 CMV promoter reporter, transcription factor profiling; actives raise or lower the signal;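 further: endpoint acts as a background internal control marker rather than a target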
Procedure, shortened: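 CMV internal-marker background readout in transiently transfected HepG2 cells bearing cis-regulated reporter units. Reporter mRNA is measured 24 h after dosing by RT-PCR and capillary electrophoresis, with bidirectional fitting against DMSO.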

With `O=C(Nc1ccc([N+](=O)[O-])cc1)Nc1ccc([N+](=O)[O-])cc1` (tested in a mixture with another compound) the outcome [1] was “inactive”, the outcome [2] was “inactive” and the outcome [3] was “inactive”. The AC50 [4] was 35.1 µM (active), the outcome [5] was “inactive” and the outcome [6] was “inactive”. For the same compound, the outcome [7] was “inactive”, the outcome [8] was “inactive” and the outcome [9] was “inactive”. The outcome [10] was “inactive”, the outcome [11] was “inactive” and the outcome [12] was “inactive”. For the same compound, the outcome [13] was “inactive”, the outcome [14] was “inactive” and the outcome [15] was “inactive”.

In the case of `CC(=O)c1c(C)c([N+](=O)[O-])c(C(C)(C)C)c([N+](=O)[O-])c1C`, the outcome [1] was “inactive”, the outcome [2] was “inactive” and the outcome [3] was “inactive”. The outcome [4] was “inactive”, the outcome [16] was “inactive” and the outcome [5] was “inactive”. The outcome [6] was “inactive”, the AC50 [7] was 1.6 µM (active) and the outcome [8] was “inactive”. For the same compound, the outcome [17] was “inactive”, the outcome [9] was “inactive” and the outcome [10] was “inactive”. The outcome [11] was “inactive”, the outcome [12] was “inactive” and the outcome [13] was “inactive”. For the same compound, the outcome [18] was “inactive” and the outcome [15] was “inactive”.

For `C=C1CC[C@H](O)C/C1=C/C=C1\CCC[C@]2(C)[C@@H]([C@H](C)/C=C/[C@H](C)C(C)C)CC[C@@H]12`, the outcome [1] was “inactive”, the outcome [2] was “inactive” and the outcome [3] was “inactive”. For the same compound, the outcome [4] was “inactive”, the AC50 [16] was 30.3 µM (active) and the outcome [5] was “inactive”. The outcome [6] was “inactive”, the AC50 [7] was 39.8 µM (active) and the outcome [8] was “inactive”. For the same compound, the outcome [17] was “inactive”, the outcome [9] was “inactive” and the outcome [10] was “inactive”. For the same compound, the outcome [11] was “inactive”, the outcome [12] was “inactive” and the outcome [13] was “inactive”. For the same compound, the outcome [14] was “inactive” and the outcome [15] was “inactive”.

In the case of `CN(C)C(=S)SC(=S)N(C)C`, the outcome [1] was “inactive”, the outcome [2] was “inactive” and the outcome [3] was “inactive”. For the same compound, the outcome [4] was “inactive”, the outcome [16] was “inactive” and the outcome [5] was “inactive”. For the same compound, the outcome [6] was “inactive”, the outcome [7] was “inactive” and the outcome [8] was “inactive”. The outcome [9] was “inactive”, the outcome [10] was “inactive” and the outcome [11] was “inactive”. For the same compound, the outcome [12] was “inactive”, the outcome [13] was “inactive” and the outcome [18] was “inactive”. The outcome [15] was “inactive”.

In the case of `ON=C1CCCCC1`, the outcome [1] was “inactive”, the outcome [2] was “inactive” and the outcome [3] was “inactive”. The outcome [4] was “inactive”, the outcome [16] was “inactive” and the outcome [5] was “inactive”. For the same compound, the outcome [6] was “inactive”, the outcome [7] was “inactive” and the outcome [8] was “inactive”. The outcome [17] was “inactive”, the outcome [9] was “inactive” and the outcome [10] was “inactive”. For the same compound, the outcome [11] was “inactive”, the outcome [12] was “inactive” and the outcome [13] was “inactive”. The outcome [18] was “inactive”, the outcome [14] was “inactive” and the outcome [15] was “inactive”.

With `Cc1ncc[nH]1` the outcome [2] was “inactive”, the outcome [19] was “inactive” and the outcome [3] was “inactive”. The outcome [4] was “inactive”, the outcome [16] was “inactive” and the outcome [5] was “inactive”. The outcome [6] was “inactive”, the outcome [7] was “inactive” and the outcome [8] was “inactive”. For the same compound, the outcome [17] was “inactive”, the outcome [9] was “inactive” and the outcome [10] was “inactive”. The outcome [11] was “inactive”, the outcome [12] was “inactive” and the outcome [13] was “inactive”. For the same compound, the outcome [18] was “inactive”, the outcome [14] was “inactive” and the outcome [15] was “inactive”.

In the case of `CCCCCCCC(=O)OCC(O)CO` (stereo not drawn), the outcome [1] was “inactive”, the outcome [2] was “inactive” and the outcome [3] was “inactive”. For the same compound, the outcome [4] was “inactive”, the outcome [16] was “inactive” and the outcome [5] was “inactive”. The outcome [6] was “inactive”, the outcome [7] was “inactive” and the outcome [8] was “inactive”. For the same compound, the outcome [17] was “inactive”, the outcome [9] was “inactive” and the outcome [10] was “inactive”. The outcome [11] was “inactive”, the outcome [12] was “inactive” and the outcome [13] was “inactive”. For the same compound, the outcome [14] was “inactive” and the outcome [15] was “inactive”.
